About 500 (1.3%) of roughly 39,000 compounds were called active. The entries come from a sample that favours actives as a whole.

The test deals with S. aureus RN4220. Kind of test: growth inhibition call (relative growth <= 0.2). The settings on record: 50 µM.
For the compound `COC(=O)CC1C(C)(C)C(OC(C)=O)C2CC3=C4CC(=O)OC(c5ccoc5)C4(C)CCC3C1(C)C2=O` (stereo not drawn), the growth inhibition call is “inactive”. As for `C[C@H]1CN([C@@H](C)CO)C(=O)CCCn2nncc2CO[C@H]1CN(C)C(=O)Nc1ccc(C(C)(C)C)cc1`, the entry is “inactive”. Take `C[C@@H]1CN([C@@H](C)CO)C(=O)c2cc(NC(=O)NC3CCCCC3)ccc2O[C@H]1CN(C)Cc1ccc(C(=O)Nc2ccccc2N)cc1`: the growth inhibition call is “inactive”. As for `COc1cccc(C(=O)Nc2ccc3c(c2)C(=O)N(C)[C@@H]2CC[C@H](CC(=O)NCC4CC4)O[C@@H]2CO3)c1`, the entry is “inactive”; as for `CC(C)NC(=O)Nc1ccc2c(c1)C(=O)N([C@H](C)CO)C[C@H](C)[C@@H](CN(C)C(=O)Nc1ccc(F)cc1)OCCCC[C@@H](C)O2`, “inactive”. The value for `CC1C(NC(=O)C(=NOC(C)(C)C(=O)O)c2csc(N)n2)C(=O)N1S(=O)(=O)O` (stereo not drawn) was “inactive”.

For `CC(C)C[C@@H](N)C(=O)N[C@H]1C(=O)N[C@@H](CC(N)=O)C(=O)N[C@H]2C(=O)N[C@H]3C(=O)N[C@H](C(=O)N[C@H](C(=O)O)c4cc(O)cc(O)c4-c4cc3ccc4O)[C@H](O)c3ccc(c(Cl)c3)Oc3cc2cc(c3O[C@@H]2O[C@H](CO)[C@@H](O)[C@H](O)[C@H]2O[C@H]2C[C@](C)(N)[C@H](O)[C@H](C)O2)Oc2ccc(cc2Cl)[C@H]1O`, the growth inhibition call is “active”. Regarding `O=C(C[C@H]1CC[C@@H]2[C@H](COC[C@@H](O)CN2C(=O)Nc2cccc(Cl)c2)O1)NCCCN1CCOCC1`, the growth inhibition call is “active”. For `O=C(C[C@H]1CC[C@@H]2[C@H](COC[C@@H](O)CN2Cc2cc(F)ccc2F)O1)N[C@@H]1CCN(Cc2ccccc2)C1`, the growth inhibition call is “inactive”. As for `CCOC(=O)OC(C)OC(=O)C1N2C(=O)C(NC(=O)C(N)c3ccccc3)C2SC1(C)C.Cl` (stereo not drawn), the entry is “active”. `CC(C)NC(=O)Nc1ccc2c(c1)C(=O)N([C@H](C)CO)C[C@@H](C)[C@@H](CN(C)Cc1ccc(Cl)c(Cl)c1)OCCCC[C@H](C)O2`: the growth inhibition call was “inactive”. As for `C[C@@H]1CN([C@@H](C)CO)C(=O)c2cccc(NC(=O)CCCCCC(=O)Nc3ccccc3N)c2O[C@@H]1CN(C)C(=O)Nc1ccc(F)cc1`, the entry is “inactive”; as for `CC(C)CC#Cc1ccc2c(c1)O[C@@H](CN(C)C(=O)c1ccccn1)[C@H](C)CN([C@@H](C)CO)S2(=O)=O`, “inactive”; as for `C[C@@H]1CN([C@H](C)CO)C(=O)c2cc(NS(=O)(=O)c3ccccc3)ccc2O[C@@H](C)CCCCO[C@H]1CN(C)C(=O)NC1CCCCC1`, “inactive”. As for `CC(C)(C)c1ccc(OC[C@@H](O)CN)cc1`, the entry is “active”. `CC1=C(C(=O)O)N2C(=O)[C@H](NC(=O)[C@@H](N)c3ccccc3)[C@H]2SC1`: the growth inhibition call is “inactive”. The value for `C[C@H](CO)N1C[C@H](C)[C@@H](CN(C)Cc2ccc3c(c2)OCO3)Oc2c(NC(=O)c3ccncc3)cccc2C1=O` was “inactive”; that for `COc1ccc(C=CC(=O)c2ccc(O)cc2O)cc1` was “inactive”; that for `C[C@@H]1CN([C@H](C)CO)C(=O)c2cc(NC(=O)Nc3ccc4c(c3)OCO4)ccc2O[C@@H](C)CCCCO[C@@H]1CN(C)C(=O)CCC(F)(F)F` was “inactive”. As for `COc1ccc(S(=O)(=O)Nc2ccc3c(c2)C(=O)N([C@@H](C)CO)C[C@H](C)[C@H](CN(C)CC2CC2)O3)cc1`, the entry is “inactive”; as for `COc1ccc(NC(=O)N(C)C[C@@H]2Oc3c(NC(=O)Nc4ccc(C(F)(F)F)cc4)cccc3C(=O)N([C@@H](C)CO)C[C@@H]2C)cc1`, “active”; as for `N#C/C(=C\c1ccc(C(F)(F)F)cc1)c1c[nH]c2ccccc12`, “inactive”. Regarding `COc1ccc(C#Cc2ccc3c(c2)[C@]2(C(=O)N3)[C@H](C(=O)O)[C@H]3C(=O)O[C@H](c4ccccc4)[C@H](c4ccccc4)N3[C@@H]2c2ccc(O)cc2)cc1`, the growth inhibition call is “inactive”.

Take `CC(C)[C@@H](N)c1nc2c([nH]1)CCCC2`: the growth inhibition call is “inactive”.

For the compound `C[C@@H]1CN([C@H](C)CO)C(=O)CCCn2cc(nn2)CO[C@H]1CN(C)C(=O)c1ccc(N2CCN(C)CC2)cc1`, the growth inhibition call is “inactive”. As for `O=C(C[C@H]1CC[C@H]2[C@@H](COC[C@@H](O)CN2C(=O)Nc2cccc(Cl)c2)O1)NCCCN1CCOCC1`, the entry is “inactive”; as for `CCc1oc2ccccc2c1C(=O)c1cc(Br)c(O)c(Br)c1`, “active”; as for `C[C@@H]1CN([C@H](C)CO)C(=O)c2cc(NC(=O)C3CCCCC3)ccc2O[C@@H](C)CCCCO[C@H]1CN(C)C(=O)Nc1ccc(F)cc1`, “inactive”.

Take `Cc1ccc(S(=O)(=O)Nc2ccc3c(c2)C(=O)N([C@H](C)CO)C[C@@H](C)[C@H](CN(C)S(=O)(=O)c2ccc(C)cc2)OCCCC[C@H](C)O3)cc1`: the growth inhibition call is “inactive”. As for `Cc1ccc(S(=O)(=O)N(C)C[C@H]2Oc3c(NS(=O)(=O)c4ccc(F)cc4)cccc3C(=O)N([C@@H](C)CO)C[C@H]2C)cc1`, the entry is “inactive”; as for `COc1cc(C(C)=O)ccc1O`, “inactive”; as for `C[C@@H]1CN([C@H](C)CO)C(=O)c2c(c3ccccc3n2C)-c2ccccc2CO[C@H]1CN(C)Cc1ccc(C(=O)O)cc1`, “inactive”. In the case of `Cc1ccc(S(=O)(=O)N(C)C[C@@H]2Oc3c(NC(=O)c4cnccn4)cccc3C(=O)N([C@@H](C)CO)C[C@H]2C)cc1`, the growth inhibition call was “inactive”. In the case of `C[C@@H]1CN([C@@H](C)CO)C(=O)CCCn2nncc2CO[C@H]1CN(C)C(=O)Nc1cccc(C(F)(F)F)c1`, the growth inhibition call is “inactive”. Turning to `COc1cccc2c1C(=O)c1c(O)c3c(c(O)c1C2=O)CC(O)(C(C)=O)CC3OC1CC(N)C(O)C(C)O1.Cl` (stereo not drawn), the growth inhibition call is “inactive”. As for `CCCC[P+](CCCC)(CCCC)Cc1ccc(NC(=O)[C@H](Cc2ccc3ccccc3c2)N/C(=N/C2CCCCC2)NC2CCCCC2)cc1`, the entry is “active”. As for `CC(=O)CC(c1ccccc1)c1c(O)c2ccccc2oc1=O` (stereo not drawn), the entry is “inactive”; as for `C[C@H](CO)N1C[C@H](C)[C@@H](CN(C)C(=O)Nc2ccc(C(F)(F)F)cc2)OCc2cnnn2CCCC1=O`, “inactive”; as for `CN(C)CCCNC(=O)C[C@H]1CC[C@H]2[C@@H](COC[C@@H](O)CN2S(=O)(=O)c2ccc(F)cc2)O1`, “inactive”. As for `C[C@@H]1CN([C@H](C)CO)C(=O)Cc2cc(NC(=O)C3CCCCC3)ccc2O[C@@H]1CN(C)Cc1ccc(C(F)(F)F)cc1`, the entry is “inactive”; as for `C[C@@H]1CN([C@@H](C)CO)C(=O)c2cccc(NS(C)(=O)=O)c2O[C@H]1CN(C)C(=O)Nc1ccc(F)cc1`, “inactive”; as for `CC(=O)OC1(C(C)=O)CCC2C3CC(C)C4=CC(=O)CCC4(C)C3CCC21C` (stereo not drawn), “inactive”. `C[C@H](CO)N1C[C@H](C)[C@@H](CN(C)C(=O)NC2CCCC2)Oc2cc(Br)ccc2S1(=O)=O`: the growth inhibition call is “inactive”.

(Values after the antibiotic and cytotoxicity screens of Wong et al. (2023).)
